{"source": "the supplement of paper PMC6897291", "note": "Where a name gives a salt, the structure may show the parent alone.", "data": [{"test_system": "RIVA", "assay": "growth inhibition by drug plus 177Lu-lilotomab satetraxetan (1 - RLU/untreated control) (fraction); higher = stronger inhibition", "conditions": "10 nM; time (day): 6; 177Lu-lilotomab satetraxetan 0.5 ug/ml", "outline": "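RIVA or U-2932 cells were left untreated or pretreated for 18 h with a radiolabelled anti-CD37 antibody conjugate (~600 MBq/mg) at 0.5 µg/ml for RIVA or 1 µg/ml for U-2932. The cells were then washed and seeded at 3,000 cells/well on plates pre-printed with the Selleck Cambridge Cancer Compound library, dosed at 10/100 nM for RIVA and 10/1,000 nM for U-2932. From day 3, RealTime-Glo luminescence was read daily after 1 h at 37°C. Growth inhibition was taken as one minus RLU over the mean of the untreated no-drug wells, of which there were 48 per plate.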", "values": [{"smiles": "O=C1CN2Cc3c(ccc(Cl)c3Cl)N=C2N1", "note": "[Anagrelide]", "growth inhibition by drug plus 177Lu-lilotomab satetraxetan": 0.635}, {"smiles": "Cc1cc(Nc2cc(N3CCN(C)CC3)nc(/C=C/c3ccccc3)n2)n[nH]1", "growth inhibition by drug plus 177Lu-lilotomab satetraxetan": 0.521}, {"smiles": "CCc1cc(Nc2nccc(-c3c(-c4ccc(OC)c(C(=O)Nc5c(F)cccc5F)c4)nc4ccccn34)n2)c(OC)cc1N1CCC(N2CCN(S(C)(=O)=O)CC2)CC1", "growth inhibition by drug plus 177Lu-lilotomab satetraxetan": 0.545}, {"smiles": "O=C1CN2Cc3c(ccc(Cl)c3Cl)N=C2N1", "note": "[Anagrelide hydrochloride]", "growth inhibition by drug plus 177Lu-lilotomab satetraxetan": 0.641}, {"smiles": "O=C(NCCCNc1nc(Nc2cccc(NC(=O)N3CCCC3)c2)ncc1I)c1cccs1", "growth inhibition by drug plus 177Lu-lilotomab satetraxetan": 0.838}, {"smiles": "CCC[C@H](NC(=O)/C(C#N)=C/c1cccc(Br)n1)c1ccccc1", "growth inhibition by drug plus 177Lu-lilotomab satetraxetan": 0.61}, {"smiles": "COc1cc2nc(N3CCCN(C)CC3)nc(NC3CCN(Cc4ccccc4)CC3)c2cc1OC", "growth inhibition by drug plus 177Lu-lilotomab satetraxetan": 0.631}, {"smiles": "C#Cc1cccc(Nc2ncnc3cc(OCCOC)c(OCCOC)cc23)c1", "note": "[Erlotinib HCl]", "growth inhibition by drug plus 177Lu-lilotomab satetraxetan": 0.524}, {"smiles": "CN(C)c1ccccc1CN1CCCN(Cc2ccccc2N(C)C)C1c1ccncc1", "growth inhibition by drug plus 177Lu-lilotomab satetraxetan": 0.54}, {"smiles": "COc1cc2c(NC3CCN(C)CC3)nc(N3CCCN(C)CC3)nc2cc1OCCCN(C)C", "growth inhibition by drug plus 177Lu-lilotomab satetraxetan": 0.499}, {"smiles": "COc1ccc(COc2cc3oc(=O)c4cc(C(C)O)ccc4c3cc2OC)cc1", "note": "(stereo not given) [Palomid 529]", "growth inhibition by drug plus 177Lu-lilotomab satetraxetan": 0.503}, {"smiles": "CO[C@@H](C(=O)N1Cc2[nH]nc(NC(=O)c3ccc(N4CCN(C)CC4)cc3)c2C1)c1ccccc1", "growth inhibition by drug plus 177Lu-lilotomab satetraxetan": 0.604}, {"smiles": "Cn1cc(C2=C(c3ccc(Cl)cc3Cl)C(=O)NC2=O)c2ccccc21", "growth inhibition by drug plus 177Lu-lilotomab satetraxetan": 0.555}, {"smiles": "CCc1ccc(CCOc2ccc(CC3SC(=O)NC3=O)cc2)nc1", "note": "(stereo not given) [Pioglitazone (Actos)]", "growth inhibition by drug plus 177Lu-lilotomab satetraxetan": 0.598}, {"smiles": "O=C(O)C1(C(=O)O)CCC1.[NH2-].[NH2-].[Pt+2]", "note": "[Carboplatin]", "growth inhibition by drug plus 177Lu-lilotomab satetraxetan": 0.54}, {"smiles": "CS(=O)(=O)c1ccc(C(=O)Nc2ccc(Cl)c(-c3ccccn3)c2)c(Cl)c1", "note": "[Vismodegib (GDC-0449)]", "growth inhibition by drug plus 177Lu-lilotomab satetraxetan": 0.672}, {"smiles": "OCCn1cc(-c2ccc3c(c2)CC/C3=N\\O)c(-c2ccncc2)n1", "growth inhibition by drug plus 177Lu-lilotomab satetraxetan": 0.59}, {"smiles": "CC[C@@H]1C(=O)N(C)c2cnc(Nc3ccc(C(=O)NC4CCN(C)CC4)cc3OC)nc2N1C1CCCC1", "growth inhibition by drug plus 177Lu-lilotomab satetraxetan": 0.978}, {"smiles": "CC[C@]1(O)C[C@H]2CN(CCc3c([nH]c4ccccc34)[C@@](C(=O)OC)(c3cc4c(cc3OC)N(C=O)[C@H]3[C@@](O)(C(=O)OC)[C@H](OC(C)=O)[C@]5(CC)C=CCN6CC[C@]43[C@@H]65)C2)C1", "note": "[Vincristine]", "growth inhibition by drug plus 177Lu-lilotomab satetraxetan": 0.985}, {"smiles": "CC(C)(C)c1ccc(S(=O)(=O)/C=C/C#N)cc1", "growth inhibition by drug plus 177Lu-lilotomab satetraxetan": 0.581}, {"smiles": "Cc1cn(-c2cc(NC(=O)c3ccc(C)c(Nc4nccc(-c5cccnc5)n4)c3)cc(C(F)(F)F)c2)cn1", "note": "[Nilotinib (AMN-107)]", "growth inhibition by drug plus 177Lu-lilotomab satetraxetan": 0.537}, {"smiles": "CC(C)(C#N)c1cc(Cn2cncn2)cc(C(C)(C)C#N)c1", "note": "[Anastrozole]", "growth inhibition by drug plus 177Lu-lilotomab satetraxetan": 0.583}, {"smiles": "C=CCn1c(=O)c2cnc(Nc3ccc(N4CCN(C)CC4)cc3)nc2n1-c1cccc(C(C)(C)O)n1", "growth inhibition by drug plus 177Lu-lilotomab satetraxetan": 0.552}, {"smiles": "Cn1cnc(N)c2ncnc1-2", "note": "[3-Methyladenine]", "growth inhibition by drug plus 177Lu-lilotomab satetraxetan": 0.612}, {"smiles": "CCc1c2c(nc3ccc(OC(=O)N4CCC(N5CCCCC5)CC4)cc13)-c1cc3c(c(=O)n1C2)COC(=O)[C@]3(O)CC", "note": "[Irinotecan HCl Trihydrate (Campto)]", "growth inhibition by drug plus 177Lu-lilotomab satetraxetan": 0.51}]}]}
